These results are taken from PubChem BioAssay (NCATS).

Molecules are shown by their SMILES. Values joined by “and” are separate entries in the source; they are usually repeats but may differ in a detail not shown here. Equal entries are not always repeated. Results filed as inconclusive are left out. Active and inactive are the calls of the source. Calls follow the shape of the dose curve; as a rule, active = well fitted inhibition curve with a large enough effect; inconclusive = small, poorly fitted or top-dose-only effect; inactive = flat fitted curve, though single readings scatter.
% is scaled to controls: 0 for no effect and ±100 for the full control effect; potency is read from the fitted curve at half-maximal effect.

The first test concerns HaCat. The test can be described thus: Cytotoxic Profiling of Annotated Libraries Using Quantitative High-Throughput Screening (AID 1296008). Also: nearly all actives have a fitted effect of over 60% in size. The settings on record: Five cell lines viability, CellTiter-Glo ATP luminescence, 48-72 h; max response: active compounds read low. The procedure, abridged: (§1)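 Cells exposed to compounds for 48 or 72 hr at 37 degrees Celsius. Viability read as ATP-coupled luminescence with CellTiter-Glo after 10 min at room temperature.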
As to `O=[N+]([O-])c1c2ccccc2cc2ccccc12`, the max response was 3.41% (inactive).

In the case of `C[C@](O)(COc1ccc(C#N)cc1)C(=O)Nc1ccc(C#N)c(C(F)(F)F)c1`, the call was inactive.

`C[C@@]12OC(=O)[C@]1([C@@H](O)[C@@H]1C=CCCC1)NC(=O)[C@H]2CCCl`: the Potency was 16600 nM (active).

On to `CC=C(C)C(=O)O[C@H]1C(C)=C2[C@@H]3OC(=O)[C@@](C)(O)[C@@]3(O)[C@@H](OC(=O)CCC)C[C@](C)(OC(C)=O)[C@@H]2[C@@H]1OC(=O)CCCCCCC`, for which the Potency is 8330 nM (active).

Consider `CCO/N=C(\CC)C1=C(O)CC(c2c(C)cc(C)cc2C)CC1=O` (centres undefined), for which the max response was -8.94% (inactive).

Take `COc1ccc(C(=O)c2c(C)n(CCN3CCOCC3)c3cc(I)ccc23)cc1`: the call was inactive.

In the case of `O=C(O)CNC(=O)c1c(O)c2ccccc2n(Cc2ccccc2)c1=O`, the result was inactive.

For the compound `C[C@@H]1O[C@@H](O[C@@H]2C=C3CC[C@@H]4[C@@H](CC[C@]5(C)[C@H](c6ccc(=O)oc6)CC[C@@]45O)[C@@]3(C)CC2)[C@H](O)[C@H](O)[C@H]1O`, the Potency was 46.9 nM (active).

As for `COCC1(CO)C(=O)C2CCN1CC2` (centres undefined), the compound was called inactive.

For the compound `Nc1ccc(Cl)cc1`, the max response was -11.6% (inactive).

With `O=[N+]([O-])c1ncc[nH]1`, the max response was -7.46% (inactive).

For `CC(Cc1ccc(O)cc1)NCC(O)c1cc(O)cc(O)c1` (centres undefined), the max response is -18.5% (inactive).

`Nc1ccc(Cl)cc1N`: the max response was -38.9% (inactive).

As to `Oc1ccc2c3c1O[C@H]1[C@@H](O)C=C[C@H]4[C@@H](C2)NCC[C@@]341`, the max response was -5.53% (inactive).

Turning to `Fc1cc(Br)ccc1CBr`, the compound was called inactive.

For the compound `C#C[C@]1(O)C=C[C@@H]2[C@@H]3CCC4=CC(=O)CC[C@@H]4[C@H]3CC[C@@]21CC`, the compound was called inactive.

For the compound `C[C@H]1CCCC=CC2C[C@H](O)C[C@@H]2[C@H](O)C=CC(=O)O1` (some centres undefined), the max response was -111% (inactive).

Consider `COC(=O)c1cncn1C(C)c1ccccc1` (centres undefined), for which the max response was -2.03% (inactive).

`CC[C@@H]1[C@@H](C)O[C@@](O)([C@@H](C)[C@H](O)[C@H](C)[C@H]2OC(=O)C=CC=C[C@@H](C)[C@@H]([C@@H](C)[C@@H](O)[C@H](C)[C@@]3(O)C[C@H](O[C@H]4C[C@H](O)[C@H](O)[C@H](C)O4)[C@H](CC)[C@@H](C)O3)OC(=O)C=CC=C[C@@H]2C)C[C@H]1O[C@H]1C[C@H](O)[C@H](O)[C@H](C)O1`: the Potency is 3320 nM (active).

For the compound `C[N+](C)(C)CC(=O)O`, the max response was 3.56% (inactive).

In the case of `CC(=Cc1csc(C)n1)[C@@H]1C[C@H]2O[C@@H]2CCC[C@H](C)[C@@H](O)[C@@H](C)C(=O)C(C)(C)[C@@H](O)CC(=O)O1`, the max response was -20.3% (inactive).

Turning to `O=S(=O)(O)C(F)(F)C(F)(F)C(F)(F)C(F)(F)C(F)(F)C(F)(F)C(F)(F)C(F)(F)F`, the max response was 0.89% (inactive).

`CC1=C(O)C(=O)C=C2C1=CC=C1[C@@]2(C)CC[C@@]2(C)[C@@H]3C[C@](C)(C(=O)O)CC[C@]3(C)CC[C@]12C`: the Potency is 2640 nM (active).

A further test deals with KB-3-1. Described as above. The settings on record: Five cell lines viability, CellTiter-Glo ATP luminescence, 48-72 h; max response: active compounds read low. The procedure, abridged: as §1
`S=C(SSC(=S)N1CCCCC1)N1CCCCC1`: the max response is -9.18% (inactive).

Consider `O=[N+]([O-])c1c2ccccc2cc2ccccc12`, for which the max response is -16.7% (inactive).

With `COC1=CC(C)=C[C@@H](C)[C@@H](O)[C@@H](C)CC(C)=CC=C[C@H](OC)[C@H]([C@@H](C)[C@@H](O)[C@H](C)[C@@]2(O)C[C@@H](O)[C@H](C)[C@@H](C(C)C)O2)OC1=O`, the Potency was 5.9 nM (active).

`C[C@](O)(COc1ccc(C#N)cc1)C(=O)Nc1ccc(C#N)c(C(F)(F)F)c1`: the max response was -23.6% (inactive).

For the compound `C[C@@]12OC(=O)[C@]1([C@@H](O)[C@@H]1C=CCCC1)NC(=O)[C@H]2CCCl`, the Potency was 418 nM (active).

As to `CC[C@H]1C=CC=CC[C@@H](C)[C@H](O)[C@@](C)(O)C(=O)[C@@H](C)[C@H](O)[C@@H](C)C(=O)[C@@H](C)[C@H](O)[C@@H](C)C=CC(=O)O[C@@H]2[C@@H](C)[C@H](CC1)O[C@]1(CC[C@H](C)[C@H](C[C@@H](C)O)O1)[C@H]2C`, the Potency was 372 nM (active).

In the case of `CCO/N=C(\CC)C1=C(O)CC(c2c(C)cc(C)cc2C)CC1=O` (centres undefined), the max response was -11.8% (inactive).

Consider `O=C(O)CNC(=O)c1c(O)c2ccccc2n(Cc2ccccc2)c1=O`, for which the max response was 5.38% (inactive) and 7.42% (inactive).

`C[C@@H]1O[C@@H](O[C@@H]2C=C3CC[C@@H]4[C@@H](CC[C@]5(C)[C@H](c6ccc(=O)oc6)CC[C@@]45O)[C@@]3(C)CC2)[C@H](O)[C@H](O)[C@H]1O`: the Potency was 26.4 nM (active).

As to `COCC1(CO)C(=O)C2CCN1CC2` (centres undefined), the max response is 3.43% (inactive).

Consider `Nc1ccc(Cl)cc1`, for which the max response is -17.1% (inactive).

Take `O=C(Nc1ccccc1-c1ccc(Cl)cc1)c1cccnc1Cl`: the max response is -17.8% (inactive).

As for `CS(=O)(=O)c1ccc(C(=O)C2C(=O)CCCC2=O)c([N+](=O)[O-])c1`, the max response was -20.3% (inactive).

On to `O=C(O)c1cc(Oc2ccc(C(F)(F)F)cc2Cl)ccc1[N+](=O)[O-]`, for which the max response is -8.96% (inactive).

`CC=C(C)C(=O)N[C@@H](c1ccccc1)[C@@H](O)C(=O)O[C@H]1C[C@@]2(O)[C@@H](OC(=O)c3ccccc3)[C@@H]3[C@]4(OC(C)=O)CO[C@@H]4C[C@H](O)[C@@]3(C)C(=O)[C@H](OC(C)=O)C(=C1C)C2(C)C`: the Potency is 1 nM (active).

With `CC(Cc1ccc(O)cc1)NCC(O)c1cc(O)cc(O)c1` (centres undefined), the max response is 6.39% (inactive).

`Nc1ccc(Cl)cc1N`: the max response was -2.75% (inactive).

Regarding `Oc1ccc2c3c1O[C@H]1[C@@H](O)C=C[C@H]4[C@@H](C2)NCC[C@@]341`, the max response is -5.17% (inactive).

Take `CC1(C)CC/C(=C/c2ccc(Cl)cc2)C1(O)Cn1cncn1` (centres undefined): the max response was -19.8% (inactive).

In the case of `Cc1c(C(=O)Nc2cccc(C(F)(F)F)c2)cc(-c2ccccc2)n1CCCN1CCOCC1`, the max response is -13.2% (inactive).

On to `CCCN1CCO[C@@H]2c3cc(O)ccc3OC[C@@H]21`, for which the result was inactive.

Take `C[C@H]1CCCC=CC2C[C@H](O)C[C@@H]2[C@H](O)C=CC(=O)O1` (some centres undefined): the Potency was 1 nM (active).

For `COC(=O)c1cncn1C(C)c1ccccc1` (centres undefined), the max response was -9.65% (inactive).

Consider `CC[C@@H]1[C@@H](C)O[C@@](O)([C@@H](C)[C@H](O)[C@H](C)[C@H]2OC(=O)C=CC=C[C@@H](C)[C@@H]([C@@H](C)[C@@H](O)[C@H](C)[C@@]3(O)C[C@H](O[C@H]4C[C@H](O)[C@H](O)[C@H](C)O4)[C@H](CC)[C@@H](C)O3)OC(=O)C=CC=C[C@@H]2C)C[C@H]1O[C@H]1C[C@H](O)[C@H](O)[C@H](C)O1`, for which the Potency is 5900 nM (active).

Regarding `C[N+](C)(C)CC(=O)O`, the max response was -11.7% (inactive) and 3.15% (inactive).

Regarding `COCCOCCO`, the max response was -8.22% (inactive).

Regarding `CC(=Cc1csc(C)n1)[C@@H]1C[C@H]2O[C@@H]2CCC[C@H](C)[C@@H](O)[C@@H](C)C(=O)C(C)(C)[C@@H](O)CC(=O)O1`, the Potency is 0.4 nM (active).

For the compound `CCCCOC(=O)c1ccccc1C(=O)OCc1ccccc1`, the max response is -13.6% (inactive).

Take `O=S(=O)(O)C(F)(F)C(F)(F)C(F)(F)C(F)(F)C(F)(F)C(F)(F)C(F)(F)C(F)(F)F`: the max response is -10.5% (inactive).

As for `CC1=C(O)C(=O)C=C2C1=CC=C1[C@@]2(C)CC[C@@]2(C)[C@@H]3C[C@](C)(C(=O)O)CC[C@]3(C)CC[C@]12C`, the Potency is 2960 nM (active).

Consider `CC(C)Oc1cccc(NC(=O)c2ccccc2C(F)(F)F)c1`, for which the max response was -12.9% (inactive).
